Compound activity: PubChem, National Center for Advancing Translational Sciences (NCATS)
An excerpt weighted towards active compounds, which were near 19% of everything screened.
DT40 TDP1 CPT: DT40-hTDP1 cell growth loss with CPT. chicken DT40 Tdp1-/-;hTDP1 cells + 20 nM CPT, ATP luminescence, 48 h. Potency, µM (doses to about 46.2 µM), for inactives: at the top dose activity change, negative = growth inhibition, usual class: inhibitors. hit rate 12% among 420,000. AID 686979; also: potency is read from the fitted curve at half-maximal effect; % is scaled to controls: 0 for no effect and ±100 for the full control effect; nearly all actives have a fitted effect of over 55% in size
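Chicken DT40 Tdp1-/- cells complemented with human TDP1, 400 cells/well, exposed to compounds plus 20 nM camptothecin for at least 48 h at 37 C; viability read as ATP content by CellTiter-Glo luminescence.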
IL1B secr inh: blocks inflammasome-driven IL-1 beta release. activity change, % at 57.5 µM. THP-1 LPS/ATP IL-1B secretion, AlphaLISA, 16 h; active compounds read low. hit rate 4.7% among 360,000. AID 743279; in the data active = activity change below about -50%; inconclusive = mostly about -30% to -49%; also: % is scaled to controls: 0 for no effect and ±100 for the full control effect
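THP-1 cells pretreated 1 hr with compounds (up to 57.5 uM final), then stimulated with LPS (250 ng/mL final) plus ATP (1.25 mM final); secreted IL-1B measured by AlphaLISA after 16 hr, decreased signal indicating inhibition.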
HepG2 tox: HepG2 cytotoxicity, counter-screen for TGF-b inhibitors; AID 588856; Potency, µM (titrated, usually from 46.1 µM), inactives show at the highest dose activity change, negative = cytotoxicity, most hits filed as cytotoxic; hit rate 0.76% among 410,000; HepG2 CAGA-GFP viability, ATP luminescence, 18 h; also: potency is read from the fitted curve at half-maximal effect
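HepG2 CAGA-GFP cells (1000/well, DMEM with 1% FBS) received compound, then TGF-beta at 500 pg/mL final, and were incubated 18 hours at 37 degrees C. Viability was read by CellTiter-Glo luminescence. Media-only wells were set as complete cell-killing and DMSO as no toxicity.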
ASM inhibitor: human S-ASM enzyme inhibition | hit rate 0.006% among 340,000 | placental ASM, HMU-PC fluorogenic substrate, 60 min | Potency, µM (top dose mostly 57.5 µM), inactives show at the top dose activity change, negative = inhibition, usual class: inhibitors | P17405; also: potency is read from the fitted curve at half-maximal effect
Target sequence (P17405 47-631 limits assumed): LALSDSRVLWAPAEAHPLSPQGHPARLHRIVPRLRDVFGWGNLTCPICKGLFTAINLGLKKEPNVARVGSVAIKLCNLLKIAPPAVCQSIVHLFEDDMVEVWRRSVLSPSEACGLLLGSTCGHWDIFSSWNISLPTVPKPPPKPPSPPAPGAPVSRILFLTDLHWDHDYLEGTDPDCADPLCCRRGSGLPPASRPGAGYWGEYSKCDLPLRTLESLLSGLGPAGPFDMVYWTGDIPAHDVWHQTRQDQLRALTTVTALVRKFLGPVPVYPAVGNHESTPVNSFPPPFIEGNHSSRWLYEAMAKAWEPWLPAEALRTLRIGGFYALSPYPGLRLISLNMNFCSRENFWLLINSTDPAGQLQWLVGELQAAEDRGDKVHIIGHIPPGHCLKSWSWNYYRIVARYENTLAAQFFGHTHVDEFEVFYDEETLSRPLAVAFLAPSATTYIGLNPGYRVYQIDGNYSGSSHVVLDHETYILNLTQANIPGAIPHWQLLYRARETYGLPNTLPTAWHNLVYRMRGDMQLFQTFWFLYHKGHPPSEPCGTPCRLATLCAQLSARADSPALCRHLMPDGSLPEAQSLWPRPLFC
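Steps: dispense placental human ASM, pin compound, wait 10 min at room temperature, add HMU-PC0 substrate at 9 uM final, incubate 60 min at 37 °C, add stop solution raising pH to 10, read fluorescence.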
TDP1 cell noCPT: qHTS for Inhibitors of human tyrosyl-DNA phosphodiesterase 1 (TDP1): qHTS in cells in absence of CPT. DT40 Tdp1-/- hTDP1 cells, no CPT, ATP luminescence, 48 h. Potency, µM (titrated, usually from 46.2 µM), without a hit: at the top dose activity change, negative = growth inhibition, usual class: inhibitors. hit rate 15% among 420,000. AID 686978, 2013; also: potency is read from the fitted curve at half-maximal effect; % is scaled to controls: 0 for no effect and ±100 for the full control effect; nearly all actives have a fitted effect of over 55% in size
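Growth of hTDP1-complemented DT40 Tdp1-knockout cells is measured by ATP luminescence after at least 48 hr compound exposure at 37 °C, with DMSO substituting for the 20 nM CPT used in the parallel screen.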
TGFb SMAD3 inh: inhibitors of TGF-b signaling; HepG2 CAGA-GFP TGF-b/SMAD3 reporter, GFP fluorescence, 18 h; TGF-beta stimulated, 500 pg/mL final; Potency, µM (top dose mostly 46.1 µM), inactives show at the top dose activity, negative = inhibition, actives largely listed as inhibitors; hit rate 1.2% among 410,000; AID 588855; also: potency is read from the fitted curve at half-maximal effect; % is scaled to controls: 0 for no effect and ±100 for the full control effect; nearly all actives have a fitted effect of over 65% in size
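Read-out: total well GFP (ex488/em500-530) summed from mean per-cell fluorescence. Cells: HEPG2 CAGA-GFP, 1% FBS DMEM, 18 h at 37 degrees C with 500 pg/mL final TGF-beta. Unstimulated wells served as the full-inhibition control; stimulated DMSO wells = 0%.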
Active calls of the source: *; ? = inconclusive; . = no result given. Unless noted, calls follow the shape of the dose curve; as a rule, active = well fitted curve in the direction sought with a large enough effect; inconclusive = small, poorly fitted or top-dose-only effect, or another doubt; inactive = no such curve, though single readings can be large; an effect the other way counts as inactive or inconclusive.

SMILES	DT40 TDP1 CPT	IL1B secr inh	HepG2 tox	ASM inhibitor	TDP1 cell noCPT	TGFb SMAD3 inh
CCn1c(=S)sc2c(=O)n(CC(=O)Nc3cc(OC)ccc3OC)c(C)nc21	?	4	8%	-14%	18µM*	13%
Cc1ccc(-n2cc(CNCCN3CCOC3=O)c(-c3ccc(F)cc3)n2)cc1	23µM*	-71*	-30%	-1%	?	?
CC(C)C[C@H]1CN=C(Nc2ccccc2)N1CC1CCC(C)CC1 (some centres undefined)	?	-4	-32%	-1%	18µM*	15%
O=C(c1ccc(F)cc1)C1CCN(Cc2ccc(F)cc2)CC1	-7%	13	-24%	-1%	?	-4%
CCC1CCCCN1CCCNC(=O)c1cc2c(=O)n(CC)c3ccccc3c2s1 (centres undefined)	?	.	-12%	.	?	-3%
O=C(CSc1nnc2c(n1)[nH]c1ccccc12)N1CCCCC1	0%	11	-8%	-2%	-27%	12%
O=Cc1ccccc1Oc1ccccc1	?	10	-3%	1%	12µM*	6%
CCN1CCCC1CNS(=O)(=O)c1c(C)cc(C)cc1C (centres undefined)	-2%	-9	-17%	-1%	-45%	-5%
CCOC(=O)C1(CCOc2ccccc2)CCN(Cc2ccc(C(=O)OC)cc2)CC1	?	0	-17%	3%	?	-27%
COc1cc2c(c(OC)c1OC)C(=O)C(=Cc1ccccc1)O2	?	-21	-26%	-14%	?	-1%
COc1c(C)cc(Br)cc1C(=O)Nc1cccc(-c2nc3ncccc3o2)c1	21µM*	-21	-13%	-15%	21µM*	-8%
Cc1ccc2nc(-c3ccccn3)c(NC3CCCC3)n2c1	1.3µM*	-14	-19%	5%	0.33µM*	?
CC1CCN(CCCNC(=O)c2ccc3c(=O)n(Cc4ccc(Cl)cc4)c(=S)[nH]c3c2)CC1	?	.	-32%	?	?	2%
COc1cccc(-c2cnc3c(NC=O)cc(-c4ccc(O)c(OC)c4)cn23)c1	-89%	40	-33%	.	2.3µM*	27%
COc1cccc(F)c1C(C[N+](=O)[O-])c1c(N)n(C)c(=O)n(C)c1=O (centres undefined)	4.6µM*	-100*	-123%	1%	2.3µM*	4µM*
COc1ccc(N2C(=O)CC(Sc3n[nH]c(-c4cccc(C)c4)n3)C2=O)cc1 (centres undefined)	0.92µM*	-30	39%	-1%	3.7µM*	34%
COc1ccc2c(c1OC)C(=O)OC2Nc1ccccn1 (centres undefined)	4%	12	3%	2%	-2%	?
CC1=C(C(=O)Nc2ccc(Br)cc2)C(c2ccco2)NC(=O)N1 (centres undefined)	23µM*	11	0%	-2%	?	1%
C#CCOCCOCCOCCNc1nc(N2CCN(C(=O)Cn3cc(CCCN=C(N)N)nn3)CC2)nc(N2CCN(C(=O)[C@H](CCCCN)n3cc(CCCC)nn3)CC2)n1	0%	21	1%	6%	6%	0%
CC(C(=O)NCc1ccc(Cl)cc1)n1ccc2cc(S(=O)(=O)N3CCCC3)ccc21 (centres undefined)	?	.	-17%	.	?	?
CCc1c(C)c(C#N)c2nc3ccccc3n2c1NC	10%	15	-2%	191%	-5%	35%
COc1cc(OC)c(OC)cc1CNc1sc2c(c1C(=O)Nc1ccccc1OC)CCC2	21µM*	.	-9%	.	21µM*	6%
O=C(NCc1ccc(F)cc1)c1cc(C2CCCN(C(=O)CCCc3ccccc3)C2)on1 (centres undefined)	23µM*	?	-26%	.	?	5%
c1csc(COc2ccccc2CNC2CCCCC2)c1	?	-73*	-30%	4%	?	-13%
CCCCN(CC)S(=O)(=O)c1ccc2c(c1)n(C)c(=O)c(=O)n2C	-20%	36	-3%	-4%	-26%	-5%
SMILES	DT40 TDP1 CPT	IL1B secr inh	HepG2 tox	ASM inhibitor	TDP1 cell noCPT	TGFb SMAD3 inh
COc1ccccc1CC(=O)Nc1ccc(-c2nnc(-c3ccco3)o2)cc1	?	?	1%	-2%	16µM*	-6%
Cc1noc(C)c1NC(=O)Nc1cccc2c1O[C@@H](CN(C)Cc1ccc3c(c1)OCO3)[C@@H](C)CN([C@H](C)CO)C2=O	-18%	?	-13%	0%	-8%	4%
COC(=O)[C@@]1(Cc2ccc(OC)cc2)[C@H]2c3cc(C(=O)N(C)C)n(C[C@H](O)CO)c3C[C@H]2CN1C(=O)c1ccccc1	15%	1	-9%	2%	-8%	-19%
COc1cc(OC)c(NC(=S)Nc2cc(Cl)cc(Cl)c2)cc1Cl	?	-91*	12%	-5%	?	?
Cc1ccccc1Cn1ccc(NC(=O)c2nn3cccnc3c2Cl)n1	21µM*	-11	14%	-4%	?	-14%
Cc1cc(Cl)ccc1Oc1nccc(N(C)C)c1C#N	?	-70*	5%	-2%	16µM*	-2%
CC(NC(=O)C(=O)N1CCOCC1)C(c1cccs1)N1CCN(c2ccccc2)CC1 (centres undefined)	-13%	31	1%	-1%	5%	-1%
Cc1nn(-c2ccccc2)c(N)c1-c1ccccc1	3%	-3	-1%	-1%	11%	-10%
Cc1cccc(NS(=O)(=O)c2ccc(C)c(C(=O)NCCCN3CCOCC3)c2)c1	-10%	0	-12%	4%	-7%	25%
Cc1oc(-c2ccc(Cl)cc2)nc1CN1CCC(C(=O)NCCCN2CCCC2=O)CC1	24%	-25	-29%	5%	1%	-6%
Cc1c(CCC(=O)NCCc2ccc(Cl)cc2)c(=O)oc2c(C)c(O)ccc12	?	.	-2%	.	-20%	2%
CCOC(=O)C1Nc2ccccc2C2c3ccccc3CC12 (centres undefined)	21µM*	-10	-47%	-5%	2.6µM*	?
Cc1cc(C)cc(OCCCn2c(CCNC(=O)C3CCCCC3)nc3ccccc32)c1	12µM*	.	-34%	.	15µM*	?
COCCCNc1nnc(Cc2ccc(Cl)cc2)c(=O)[nH]1	0.41µM*	24	-14%	8%	0.82µM*	-5%
Cc1cc(C)nc(/N=C(\N)N(Cc2ccccc2)Cc2ccccc2)n1	?	-72*	-28%	-3%	?	?
COc1cccc(NC(=O)[C@@H]2CCCN2C(=O)[C@@H]2Cc3ccccc3CN2C(=O)OC(C)(C)C)c1	-29%	15	3%	0%	2%	?
